Bioassay records: PubChem BioAssay, Broad Institute
aSyn UTR act – Activators working through SNCA 5'UTR binding (MLPCN) | alpha-synuclein 5'UTR reporter, activators screen | activity score, % (tested at 7.5 µM), hits read low | hit rate 7.1% among 300,000; in the data active = activity score below about -60%
The depositor's hits bear a star. Only a sample is shown.

SMILES	aSyn UTR act
NC(N)=NS(=O)(=O)c1ccc(N/C=C/C(=O)c2ccc(Cl)c(Cl)c2)cc1	-119*
Clc1ccc(-c2cnc3ccccc3n2)cc1	-208*
COc1ccc(C(=O)CC(=O)c2ccc(F)cc2)cc1	-165*
CC(C)N=C1NN=C(c2cccs2)CS1	-100*
Cc1cc(C(=O)CN2C(=O)c3ccccc3S2(=O)=O)c(C)n1CC1CCCO1 (stereo not given)	111
Cc1ccc(C(=O)OCC(=O)c2ccccc2)cc1	-85*
c1ccc(CNc2nc(NCc3ccccc3)c3ccccc3n2)cc1	106
Cc1ccc(-c2nnc(SCc3ccccc3F)o2)cc1	-81*
CCOc1ccc(N/C=C/C(=O)c2ccc(C)cc2)c([N+](=O)[O-])c1	-198*
O=C(NC(=O)c1ccc(F)cc1F)Nc1ccc(Cl)cc1	-159*
O=C(Nc1ccc(Br)cc1)Nc1ccccc1Cl	-129*
Cc1ccccc1OCC(=O)OCC(=O)c1ccc(OCc2ccccc2)cc1	-112*
CCCNC(=O)C(=O)Nc1ccc2c(c1)N(S(=O)(=O)c1cccs1)CCC2	-79*
Cc1ccnc(NC(=O)c2ccc(Cl)c(S(=O)(=O)N3CCCC3)c2)c1	-132*
O=C(NCc1ccc(F)cc1)Nc1ccccc1	-108*
COc1ccccc1NC(=O)C(=O)N/N=C/c1cccs1	-147*
COc1cc(C)ccc1OCc1cc(C(=O)N2CCC(c3ccc(F)cc3)C2)no1 (stereo not given)	-175*
Cc1ccc(-n2cnc3cc(NCc4cccs4)ccc32)cc1	-94*
COc1ccc(-c2oc3ccccc3c2C(=O)OCc2ccccc2)cc1	-102*
COc1cccc(NCc2cc(=O)oc3cc(-c4ccccc4)c(O)cc23)c1	-128*
Cc1[nH]c(N=Nc2ccccc2)nc1N=Nc1ccccc1	63
COc1ccc(Cn2c(-c3ccc(Br)cc3)c[n+]3ccccc23)cc1	-143*
CCS(=O)(=O)N1Cc2ccccc2CC1C(=O)Nc1ccc(F)c(F)c1F (stereo not given)	-62*
c1ccc(-c2cnc(-c3ccccc3)nc2)cc1	-66*
COc1ccc(-c2cc(-c3ccccc3O)[nH]n2)cc1OC	-154*
SMILES	aSyn UTR act
Cc1ccc2nc(N3C(=O)C(O)=C(C(=O)c4ccco4)C3c3cccs3)sc2c1 (stereo not given)	-187*
O=C(Oc1ccc(-c2cnc3ccccc3n2)cc1)c1cc([N+](=O)[O-])ccc1Cl	-176*
COc1ccc(Nc2nnc(SCC3CCCO3)s2)cc1 (stereo not given)	-105*
O=C(Nc1ccc2ncccc2c1)Nc1ccc2ncccc2c1	-179*
Cc1ccc(S(=O)(=O)Nc2ccc(NC(=O)Nc3ccc(F)cc3F)cc2)cc1	78
COc1ccc(/C=C2\SC(N3CCCCC3)=NC2=O)cc1	-92*
COc1ccc(-n2c(=S)[nH]c3cc(C(=O)Nc4ccc(F)cc4)ccc3c2=O)c(OC)c1	-142*
O=c1[nH]c(-c2ccc(O)cc2)nc2scc(-c3cccs3)c12	-138*
O=C(/C=C\Nc1ccc(Br)cc1)c1cccnc1	-69*
Cn1cccc1/C=C1\CCC/C(=C\c2cccn2C)C1=O	-154*
O=C(NNc1nc(-c2ccc(Br)cc2)cs1)c1ccco1	-105*
Cc1ccc(-c2cc(C(=O)Nc3ccc4c(c3)OCCO4)c3ccccc3n2)cc1	-74*
COc1cc(-c2cc(=O)c3c(O)c(OC)c(OC)c(O)c3o2)ccc1O	87
O=C(Nc1ccccc1F)NC1CCCCCCC1	-115*
c1ccc2[nH]c(CSc3nccs3)nc2c1	-79*
COc1ccc(NC(=O)C2Cc3ccccc3O/C2=N\O)cc1 (stereo not given)	-82*
CC(C)(C)c1ccc(-n2ncc3c2CCCC3NC(=O)c2cnccn2)cc1 (stereo not given)	-68*
COc1cccc(NC(=O)c2cc(=O)c3ccccc3o2)c1	-72*
COc1cccc(C(=O)Nc2ccc(N3CCN(C(=O)c4cccs4)CC3)cc2)c1	-162*
CC(C)(C)C1=CC=C(C(C)(C)C)C(=O)C1=O	-73*
Nc1ccc(Nc2nc(-c3ccncc3)cs2)cc1	-135*
O=C(/C=C/c1cccc2ccccc12)N1CCOCC1	-63*
CN(CCCC(=O)O)c1ccc(N=Nc2ccc([N+](=O)[O-])cc2)cc1	-65*
Cc1ccc(Nc2ccc(NCc3ccccc3)nn2)cc1C	-87*
Brc1cccc(Nc2nc(-c3cccnc3)cs2)c1	-150*
SMILES	aSyn UTR act
CC(C)OC(=O)c1cc2ccccc2oc1=O	-66*
C=C(C)c1cccc(C(C)(C)NC(=O)Nc2ccc(C)cn2)c1	-91*
Nc1cccc(-c2nc3ccccc3s2)c1	-67*
CC(=O)C1=C(C)NC(SCC(=O)c2cc(Cl)ccc2Cl)=C(C#N)C1c1ccco1 (stereo not given)	-130*
Cc1ccc(C(c2cc(Cl)c3cccnc3c2O)N2CCN(C)CC2)cc1 (stereo not given)	66
O=C(N/N=C/c1ccco1)c1cc(-c2ccc3ccccc3c2)n[nH]1	-75*
COC(=O)CNC(=O)C1(C)C=CCN1C(=O)c1ccccc1 (stereo not given)	-74*
CCn1c(C)nc2cc(C(=O)N/N=C(\C)c3ccccc3O)ccc21	-143*
Oc1ccc(C2C(c3ccccc3)=NN=C(c3ccc(Cl)cc3)N2O)c(O)c1 (stereo not given)	-72*
